{
  "source": "the supplement of paper PMC12067093",
  "about": "“Discovery and optimisation of a covalent ligand for TRIM25 and its application to targeted protein ubiquitination” (Chemical Science, 2025)",
  "target": "TMLHE_Q9NVH6_51_SLTCAWQQHEDHFELK (UniProt Q9NVH6)",
  "sequence (Q9NVH6 whole entry, looked up)": "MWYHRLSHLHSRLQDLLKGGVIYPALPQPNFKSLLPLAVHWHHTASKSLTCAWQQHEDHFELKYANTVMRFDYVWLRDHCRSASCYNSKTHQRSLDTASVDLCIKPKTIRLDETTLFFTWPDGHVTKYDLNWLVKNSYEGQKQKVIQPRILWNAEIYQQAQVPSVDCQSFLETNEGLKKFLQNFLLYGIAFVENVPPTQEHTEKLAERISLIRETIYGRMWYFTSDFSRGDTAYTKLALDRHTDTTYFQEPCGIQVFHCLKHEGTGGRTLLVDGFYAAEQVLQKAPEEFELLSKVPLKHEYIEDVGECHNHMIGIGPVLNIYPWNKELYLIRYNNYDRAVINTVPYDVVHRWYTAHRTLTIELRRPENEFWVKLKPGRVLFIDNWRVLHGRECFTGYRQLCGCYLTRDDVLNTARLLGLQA",
  "test": "probe-labelled cysteine peptide fold change vs DMSO (competition) (log2 fold change); higher = less target engagement (more negative = stronger competition)",
  "details": "THP-1, incubation time: 4 h",
  "note": "About 21,000 targets were measured; listed, in parts, are those with the largest changes and a random draw of the rest.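 Also: competitive profiling in live THP-1 cells: cysteine peptides tagged with an iodoacetamide desthiobiotin (IA-DTB) probe, intensity after compound treatment relative to DMSO-treated cells.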",
  "data": [
    {"smiles": "Cc1cc(C(=O)N2CCCN(C(=O)CCl)CC2)ccc1-c1ccccc1", "note": "[compound 10]", "values": [
      {"measurement": "probe-labelled cysteine peptide fold change", "setting": "10 µM", "value": -0.0542},
      {"measurement": "probe-labelled cysteine peptide fold change", "setting": "50 µM", "value": -0.13}
    ]}
  ]
}
